From PubChem BioAssay
HTRA1 inh = HTRA1 (human) protease inhibition | hit rate 0.5% among 340,000 | recombinant HTRA1, FP-rhodamine activity-based probe, fluorescence polarization | inhibition, % at 5.96 µM | AID 504803; in the data active = inhibition above about 36%
PAFAH1B3 inh = blocks human PAF acetylhydrolase 1B catalytic subunit 3. Q15102. recombinant PAFAH1B3, FP-rhodamine probe, fluorescence polarization. inhibition, % at 3.39 µM. hit rate 0.28% among 340,000;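 active = inhibition above the screen-wide average of all tested compounds plus 3 SD, cut at about 25% in these data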
Target sequence (Q15102 whole entry, looked up): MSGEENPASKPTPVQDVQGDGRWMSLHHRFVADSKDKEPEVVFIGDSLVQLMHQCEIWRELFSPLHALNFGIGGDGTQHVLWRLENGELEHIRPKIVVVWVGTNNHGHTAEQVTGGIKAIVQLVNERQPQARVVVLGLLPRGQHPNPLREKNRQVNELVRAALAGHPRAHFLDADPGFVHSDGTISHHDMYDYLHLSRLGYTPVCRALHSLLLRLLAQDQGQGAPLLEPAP
PAFAH2 FP inh = inhibitors of human PAFAH2 | Q99487 | recombinant PAFAH2, FP-rhodamine activity probe, fluorescence polarization | inhibition, % at 3.39 µM | hit rate 0.99% among 340,000 | AID 492956;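 active = inhibition above the mean over all tested compounds plus 3 SD, cut at about 30% in these data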;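 note: inhibitors block probe labeling of enzyme so polarization drops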
PAFAH1B2 FP inh = inhibitors of human PAFAH1B2; P68402; recombinant PAFAH1B2, FP-rhodamine activity probe, fluorescence polarization; hit rate 1.2% among 340,000; inhibition, % at 3.39 µM;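 active = inhibition above the mean of all tested compounds plus 3 SD, cut at about 24% in these data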
Target sequence (P68402 whole entry, looked up): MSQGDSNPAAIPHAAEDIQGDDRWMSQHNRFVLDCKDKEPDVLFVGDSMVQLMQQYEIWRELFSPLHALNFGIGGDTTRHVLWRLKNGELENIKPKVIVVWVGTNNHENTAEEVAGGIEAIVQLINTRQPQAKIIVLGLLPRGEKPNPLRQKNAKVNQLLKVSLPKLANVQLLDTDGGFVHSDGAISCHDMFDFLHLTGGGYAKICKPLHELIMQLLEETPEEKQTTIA
pPAFAH inh = inhibitors of human plasma PAF acetylhydrolase (pPAFAH) | hit rate 1.5% among 330,000 | AID 463082 | recombinant pPAFAH, FP-rhodamine probe fluorescence polarization | inhibition, % at 3.39 µM;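 active = inhibition above the mean inhibition across the screen plus 3 SD, cut at about 25% in these data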;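 note: inhibitors block binding of the rhodamine activity-based probe so polarization drops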
DAGLB inh = diacylglycerol lipase beta (human) inhibition; Q8NCG7; inhibition, % at 5.17 µM; hit rate 0.059% among 340,000; HEK293T DAGLB membrane lysate, EnzChek fluorogenic substrate; in the data active = inhibition above about 34%
PAFAH2 FP conf = PAFAH2 (human) inhibition, confirmed | shares compounds with PAFAH2 FP inh | recombinant PAFAH2, FP-rhodamine activity probe, fluorescence polarization | inhibition, % at 3.39 µM | hit rate 65% among 2,300 | AID 493030;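 active = mean inhibition over three repeats above a set limit taken from the earlier primary screen, cut at about 30% in these data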;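 note: inhibitor blocks binding of rhodamine activity probe so polarization falls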
Numbers stand for hits; n = inactive; x = no result shown. Hits are enriched below; roughly 2.8% of the tested compounds scored in any of these assays.

SMILES	HTRA1 inh	PAFAH1B3 inh	PAFAH2 FP inh	PAFAH1B2 FP inh	pPAFAH inh	DAGLB inh	PAFAH2 FP conf
CCOc1ccc(C(=O)OC(C)CN2CCCCC2)cc1 (stereo not given)	n	n	57	n	n	n	n
Cc1ccc(NC(=O)c2ccc3nsnc3c2)c(Cl)c1	n	n	n	n	n	n	x
COc1ccccc1CNC(=O)/C=C/c1ccc(S(=O)(=O)N2CCOCC2)cc1	n	n	n	n	n	n	x
O=C(OCc1nnc(-c2ccccc2)o1)c1cccc(-n2cnnn2)c1	n	n	47	n	n	n	40
CCNc1oc(-c2ccccc2F)nc1S(=O)(=O)c1ccccc1	n	n	n	n	n	n	x
O=C(COC(=O)CC1CC2CCC1C2)NCc1ccccc1 (stereo not given)	n	n	46	n	n	n	n
CC(=O)Nc1ccc(NC(=O)C(C)O/N=C/c2cccc([N+](=O)[O-])c2)cc1 (stereo not given)	n	n	30.3	n	n	n	n
CC(C)=CC(=O)OCC(=O)Nc1ccc(Cl)cn1	n	n	52	n	n	n	43
CCOc1ccc(-n2cc(-c3ccccc3)c3c(N4CCOCC4)ncnc32)cc1	n	n	n	n	n	n	x
O=C(O)CCC(=O)Nc1ccc(C(=O)OCC(=O)c2ccc(Cl)cc2)cc1	n	n	41.6	n	n	n	n
O=C(COC(=O)c1ccco1)Nc1cccc(S(=O)(=O)N2CCCCC2)c1	n	n	49	n	n	n	41
Cc1ccc(C(=O)OCc2nnc(-c3ccc(Br)cc3)o2)cc1	n	n	72	n	n	n	58
CC1CCC2(CC1)NC(=O)N(NC(=O)CCc1c[nH]c3ccccc13)C2=O (stereo not given)	n	n	n	n	x	n	x
Cc1cc(SCC(=O)c2ccc3c(c2)OCO3)nc2ccccc12	n	n	n	n	n	n	x
CCn1cc(C(=O)N[C@@H](CCSC)C(=O)NCCCn2ccnc2)c(=O)c2cc3c(cc21)OCO3	n	n	n	n	n	n	x
N/C(Cc1ccc(Cl)cc1)=N\OC(=O)c1ccccc1	n	n	83.5	n	n	n	76.0
Cc1ccc(F)cc1NC(=O)COC(=O)c1ccc2ncsc2c1	n	n	49.3	n	n	n	54.4
COc1ccc(CNC(=O)CN(c2ccc(C(C)C)cc2)S(=O)(=O)c2c(C)noc2C)cc1	n	n	n	n	n	n	x
CCC(CC)C(=O)OCC(=O)NC12CC3CC(CC(C3)C1)C2	n	n	64	n	n	n	43
O=C(COC(=O)c1cc(S(=O)(=O)NCc2ccccc2)ccc1O)c1cc2ccccc2o1	n	n	58	n	n	n	48
Cc1cc(C(=O)COC(=O)c2ccc(O)cc2)c(C)n1-c1ccccc1F	n	n	39	n	n	n	n
N#CCSc1nnc(Nc2ccccc2)s1	n	n	n	n	n	n	x
Cc1cc(=O)n2[nH]c(SCc3ccccc3Cl)nc2n1	n	n	40	n	n	n	n
O=C(COC(=O)C1=COCCO1)Nc1ccc2c(c1)OCO2	n	n	69	n	n	n	52
Cc1cc(C)n(-c2ccc(C(=O)OCC(=O)Nc3ccc(S(=O)(=O)N4CCOCC4)cc3)cc2)n1	n	n	n	n	n	n	x
SMILES	HTRA1 inh	PAFAH1B3 inh	PAFAH2 FP inh	PAFAH1B2 FP inh	pPAFAH inh	DAGLB inh	PAFAH2 FP conf
COc1ccc(C/C(N)=N/OC(=O)c2cccs2)cc1	n	n	47	n	n	n	38
O=C(CCS(=O)(=O)Cc1ccccc1)N1CCN(c2ccccc2)CC1	n	n	n	n	n	n	x
COc1ccc2c(c1)C=C([C@@H]1C[C@H]3CN(c4ccccc4)C(=O)[C@]34CCCN14)CO2	n	n	n	n	n	n	x
Cc1ccc(C)c(NC(=S)N/N=C/C(C)c2ccccc2)c1 (stereo not given)	n	n	n	n	n	n	x
COc1ccc(NC(=O)COC(=O)C2=COCCO2)cc1OC	n	n	n	n	n	n	x
COc1ccc(C(=O)OCC(=O)NCCc2ccc(F)cc2)cc1S(=O)(=O)N1CCOCC1	n	n	66.0	n	n	n	47.1
O=C(Nc1ccc(O)cc1C(=O)O)c1cccc(Br)c1	n	n	38	n	n	n	n
COc1ccc(C(=O)O/N=C(/C)c2cccs2)cc1	n	n	64.2	n	n	n	55.0
COc1ccc(S(=O)(=O)Cc2ccc(C(=O)NCCc3cc(OC)ccc3OC)o2)cc1	n	n	n	n	n	n	x
CCOc1cc(C(=O)OCC(=O)c2c[nH]c3ccccc23)ccc1OCC(=O)N1CCOCC1	n	n	44.7	n	n	n	32.5
CC(C)c1ccc(S(=O)(=O)N2CCN(C(=O)Cc3ccsc3)CC2)cc1	n	n	n	n	n	n	x
CC(C)c1cccc(C(C)C)c1NC(=O)COC(=O)C1=COCCO1	n	n	68	n	n	n	57
O=C(NCc1ccco1)/C(=C/c1ccc(F)cc1)NC(=O)c1ccccc1	n	n	n	n	n	n	x
Cc1cc(C)cc(NC(=O)C(=S)NCc2ccccc2)c1	n	n	n	n	n	n	x
CCOC(=O)c1nn(-c2ccccc2)c(=O)c2c(N)scc12	n	n	n	n	n	n	x
Cc1nn(-c2ccc(C(=O)N3CCN(S(=O)(=O)c4ccccc4C(F)(F)F)CC3)cc2)c(C)c1Cl	n	n	n	n	n	n	x
COc1cccc(N(C(=O)CNC(=O)c2ccco2)C(C(=O)NC2CCCC2)c2ccco2)c1 (stereo not given)	n	n	n	n	n	n	x
Nn1c(SCC(=O)Nc2nccs2)nnc1-c1ccccn1	n	n	n	n	n	n	x
O=C(NCCCCCCNC(=O)OCCO)OCCO	n	n	n	n	n	n	x
O=C(Cc1cccc2ccccc12)Nc1ccc(Br)cc1C(=O)O	n	n	36	n	n	n	n
COc1ccc(/C=C/C(=O)OCC(=O)NCCc2ccccc2)c(OC)c1	n	n	76	n	n	n	60
Cc1cc(C(=O)N2CCN(Cc3ccccc3)CC2)ccc1[N+](=O)[O-]	n	n	119.2	n	n	n	n
CC1Cc2ccccc2N1CC(=O)Nc1cc(S(=O)(=O)N2CCOCC2)ccc1Cl (stereo not given)	n	x	x	x	x	n	x
CC[N+](CC)(CC)CCCCOc1ccc2c(c1)C(=O)c1cc(OCCCC[N+](CC)(CC)CC)ccc1-2	n	n	n	n	n	n	x
Clc1ccc(-c2csc3ncnc(NCCN4CCOCC4)c23)cc1	n	n	n	n	n	n	x
CCc1ccccc1NC(=O)COC(=O)c1cccs1	n	n	79.9	n	n	n	76.2
